Here are results for 7 compounds from PubChem BioAssay (Tox21).

Assay [1] is described as follows: qHTS assay to identify small molecule antagonists of the sonic hedgehog signaling (Shh) pathway (AID 1259369). Further: nearly all actives have a fitted effect of over 45% in size. In short, it runs like this:
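NIH/3T3-derived 3T3Gli1-Luc cells with stably integrated Gli1-Luc reporter were preincubated 4hr at 37 C, then given compounds in DMSO plus Shh conditioned medium and incubated 24hr. Firefly luciferase luminescence read after 30min reagent at room temperature.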

In assay [2] the target is Estrogen receptor beta (Homo sapiens) (UniProt Q92731). Briefly: qHTS assay to identify small molecule agonists of the estrogen receptor beta (ER-beta) signaling pathway (AID 1259377; active means well fitted activation curve with a large enough effect in the signal ratio in the repeat runs, not every such curve was filed as active; the % refers to the signal ratio). In outline:
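In HEK293T cells bearing a UAS-beta-lactamase reporter under ER-beta control, DMSO-delivered compounds were incubated for 16 hr at 37C. Activity was detected as fluorescence 2 hours after LiveBLAzer B/G FRET substrate addition.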
Background: In qHTS, concentration-response curves come from the screen itself.

Assay [3] shares this target. Briefly: qHTS assay to identify small molecule antagonists of the estrogen receptor beta (ER-beta) signaling pathway (AID 1259378; active means well fitted inhibition curve with a large enough effect in the signal ratio in the repeat runs, not every such curve was filed as active; the % refers to the signal ratio). In short, it runs like this:
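Antagonist mode: compounds added to beta-lactamase reporter HEK293T ER-beta-UAS cells stimulated with E2 (1nM final), 16 hr at 37C. LiveBLAzer B/G FRET substrate, 2 hours room temperature, fluorescence read-out.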

Assay [4] in a line: qHTS assay to identify small molecule agonists of the androgen receptor (AR) signaling pathway in the presence of an antagonist - cell viability counter screen (AID 1259379; active means well fitted curve in the direction sought with a large enough effect in the repeat runs; an effect the other way counts as inactive or inconclusive; further: series mostly up to about 92 µM; nearly all actives have a fitted effect of over 25% in size). In short, it runs like this: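 MDA-kb2 human breast carcinoma cells (stable MMTV-luciferase, AR/GR responsive) were seeded 3,000 cells/well, pre-incubated 5 hr at 37C without CO2, then given 3.0uM nilutamide and compounds at 15 concentrations for 16 hr. Viability was read by CellTiter-Fluor fluorescence.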

The nature of assay [5]: qHTS assay to identify small molecule agonists of the estrogen receptor beta (ER-beta) signaling pathway - cell viability counter screen (AID 1259380; active means well fitted curve in the direction sought with a large enough effect in the repeat runs; an effect the other way counts as inactive or inconclusive; further: nearly all actives have a fitted effect of over 30% in size). In outline: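 ER-beta-UAS-bla HEK293T cells in medium with 2% charcoal-stripped FBS were preincubated 6 hr at 37C, dosed with compound in DMSO for 16 hr, then after the bla read, CellTiter-Glo was added for 30 min at room temperature; luminescence recorded.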

Assay [6] concerns the target Androgen receptor (Homo sapiens) (UniProt P10275). Briefly: qHTS assay to identify small molecule agonists of the androgen receptor (AR) signaling pathway in the presence of an antagonist (AID 1259381). Further: nearly all actives have a fitted effect of over 15% in size. In outline: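 MDA-kb2 human breast carcinoma cells carrying an MMTV-luciferase reporter (AR- and GR-responsive) were treated with compounds at 15 concentrations plus 3.0uM final nilutamide for 16hr at 37C without CO2; luminescence was read after ONE-Glo addition.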

Assay [7] is described as follows: qHTS assay to identify small molecule antagonists of the estrogen receptor beta (ER-beta) signaling pathway - cell viability counter screen (AID 1259382; active means well fitted curve in the direction sought with a large enough effect in the repeat runs; an effect the other way counts as inactive or inconclusive;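 further: HEK293T cells carrying ER-beta-UAS-bla reporter stimulated with estradiol; series mostly up to about 92 µM; nearly all actives have a fitted effect of over 55% in size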). In outline:
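ER-beta-UAS-bla HEK293T cells (2,000/well, 2% charcoal-stripped FBS) were pre-incubated 6 hr at 37C, then given compound plus 1nM final 17-beta-estradiol for 16 hr. Viability was read in the same wells by CellTiter-Glo luminescence after 30 min at room temperature.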

In assay [8] the target is Estrogen receptor (Homo sapiens) (UniProt P03372). Nature of the assay: qHTS assay to identify small molecule agonists of the estrogen receptor alpha (ER-alpha) signaling pathway in the presence of an antagonist (AID 1259383). Further: top concentration of the series differs between compounds; nearly all actives have a fitted effect of over 15% in size. In short, it runs like this: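 VM7Luc4E2 cells (endogenous full-length ER-alpha, 4×ERE-luciferase) were precultured 5 days in phenol red-free medium with 10% charcoal-stripped FBS, given 10.0nM ICI-182,780 (final), then treated with compounds at 15 concentrations for 22hr at 37C; luminescence read with ONE-Glo.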
Chain of Estrogen receptor (Homo sapiens) (P03372 whole entry, looked up): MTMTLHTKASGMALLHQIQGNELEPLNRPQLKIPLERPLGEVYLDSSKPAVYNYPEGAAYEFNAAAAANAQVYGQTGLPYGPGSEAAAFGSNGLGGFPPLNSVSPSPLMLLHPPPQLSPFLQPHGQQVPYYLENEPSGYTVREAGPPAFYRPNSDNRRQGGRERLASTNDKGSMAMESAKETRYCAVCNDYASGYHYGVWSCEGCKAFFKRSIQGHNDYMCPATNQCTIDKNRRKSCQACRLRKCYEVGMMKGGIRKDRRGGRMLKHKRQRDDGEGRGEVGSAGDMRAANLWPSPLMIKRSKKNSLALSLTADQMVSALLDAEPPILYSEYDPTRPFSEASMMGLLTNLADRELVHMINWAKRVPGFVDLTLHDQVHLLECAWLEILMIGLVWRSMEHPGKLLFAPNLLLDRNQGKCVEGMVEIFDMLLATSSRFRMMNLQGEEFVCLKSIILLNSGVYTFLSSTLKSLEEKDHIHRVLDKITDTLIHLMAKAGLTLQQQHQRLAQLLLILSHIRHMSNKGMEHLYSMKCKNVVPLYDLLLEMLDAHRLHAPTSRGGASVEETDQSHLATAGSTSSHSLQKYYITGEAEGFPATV

Assay [9] is described as follows: qHTS assay to identify small molecule agonists or antagonists of the thyroid stimulating hormone receptor (TSHR) signaling pathway - wild type cell line counter screen (AID 1259384). In short, it runs like this: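 Counter screen in untransfected Hek293: compounds (15-point titration, triplicate) plus phosphodiesterase inhibitor Ro20-1724 added after 18 h plating; 30 min RT. Intracellular cAMP via competitive d2/cryptate immunoassay, 1 h incubation.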

The target in assay [10] is Thyrotropin receptor (Homo sapiens) (UniProt P16473). Briefly: qHTS assay to identify small molecule antagonists of the thyroid stimulating hormone receptor (TSHR) signaling pathway (AID 1259385). Further: nearly all actives have a fitted effect of over 20% in size. In outline: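 Antagonist mode: compound-treated TSHR-expressing HEK293 cells were stimulated with 1.5 ng/mL TSH (final) in presence of Ro20-1724 for 30 min at RT. HTRF cAMP detection after 1 h; each compound tested at 15 concentrations, triplicate.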
Chain of Thyrotropin receptor (Homo sapiens) (P16473 whole entry, looked up): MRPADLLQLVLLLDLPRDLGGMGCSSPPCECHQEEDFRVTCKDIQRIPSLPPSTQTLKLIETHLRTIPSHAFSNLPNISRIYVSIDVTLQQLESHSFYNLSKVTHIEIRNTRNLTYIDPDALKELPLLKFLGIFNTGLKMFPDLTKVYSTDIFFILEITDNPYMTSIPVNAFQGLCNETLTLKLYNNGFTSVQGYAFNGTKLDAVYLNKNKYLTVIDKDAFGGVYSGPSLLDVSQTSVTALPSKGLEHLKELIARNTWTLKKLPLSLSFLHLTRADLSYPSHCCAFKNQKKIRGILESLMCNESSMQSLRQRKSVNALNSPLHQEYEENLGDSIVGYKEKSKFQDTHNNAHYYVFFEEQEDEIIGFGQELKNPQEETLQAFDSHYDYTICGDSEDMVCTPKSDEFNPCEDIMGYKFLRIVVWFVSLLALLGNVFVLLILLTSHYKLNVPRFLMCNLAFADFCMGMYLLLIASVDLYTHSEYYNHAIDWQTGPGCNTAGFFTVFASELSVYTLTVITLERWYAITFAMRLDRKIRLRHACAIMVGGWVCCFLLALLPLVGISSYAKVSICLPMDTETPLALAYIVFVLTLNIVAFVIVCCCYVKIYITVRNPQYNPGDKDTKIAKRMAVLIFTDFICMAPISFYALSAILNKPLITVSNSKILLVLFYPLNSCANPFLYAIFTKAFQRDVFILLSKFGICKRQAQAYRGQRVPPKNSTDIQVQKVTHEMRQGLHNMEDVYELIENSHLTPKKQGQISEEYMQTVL

Assay [11] can be described thus: qHTS assay to identify small molecule agonists of the estrogen receptor alpha (ER-alpha) signaling pathway in the presence of an antagonist - cell viability counter screen (AID 1259386; active means well fitted curve in the direction sought with a large enough effect in the repeat runs; an effect the other way counts as inactive or inconclusive;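 further: series mostly up to about 92 µM; cells exposed to compounds for 22 h at 37 °C before the viability read; nearly all actives have a fitted effect of over 30% in size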). In short, it runs like this:
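VM7Luc4E2 cells (endogenous full-length ER-alpha, 4×ERE-luciferase) were held 5 days in phenol red-free medium with 10% charcoal-stripped FBS, plated, then given 10.0nM ICI-182,780 and compounds at 15 concentrations for 22hr at 37C; viability read by CellTiter-Fluor fluorescence.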

For assay [12], the target named is Progesterone receptor (Homo sapiens) (UniProt P06401). Nature of the assay: qHTS assay to identify small molecule antagonists of the progesterone receptor (PR) signaling pathway (AID 1346795; active means well fitted inhibition curve with a large enough effect in the signal ratio in the repeat runs, not every such curve was filed as active; the % refers to the signal ratio; further: potency means the concentration at half of the fitted maximal effect). In short, it runs like this: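 Inhibition of R5020-induced (1 nM final) beta-lactamase reporter signal in PR-UAS-bla HEK293T cells was scored by FRET fluorescence after overnight (16 hr) compound treatment.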
Chain of Progesterone receptor (Homo sapiens) (P06401 whole entry, looked up): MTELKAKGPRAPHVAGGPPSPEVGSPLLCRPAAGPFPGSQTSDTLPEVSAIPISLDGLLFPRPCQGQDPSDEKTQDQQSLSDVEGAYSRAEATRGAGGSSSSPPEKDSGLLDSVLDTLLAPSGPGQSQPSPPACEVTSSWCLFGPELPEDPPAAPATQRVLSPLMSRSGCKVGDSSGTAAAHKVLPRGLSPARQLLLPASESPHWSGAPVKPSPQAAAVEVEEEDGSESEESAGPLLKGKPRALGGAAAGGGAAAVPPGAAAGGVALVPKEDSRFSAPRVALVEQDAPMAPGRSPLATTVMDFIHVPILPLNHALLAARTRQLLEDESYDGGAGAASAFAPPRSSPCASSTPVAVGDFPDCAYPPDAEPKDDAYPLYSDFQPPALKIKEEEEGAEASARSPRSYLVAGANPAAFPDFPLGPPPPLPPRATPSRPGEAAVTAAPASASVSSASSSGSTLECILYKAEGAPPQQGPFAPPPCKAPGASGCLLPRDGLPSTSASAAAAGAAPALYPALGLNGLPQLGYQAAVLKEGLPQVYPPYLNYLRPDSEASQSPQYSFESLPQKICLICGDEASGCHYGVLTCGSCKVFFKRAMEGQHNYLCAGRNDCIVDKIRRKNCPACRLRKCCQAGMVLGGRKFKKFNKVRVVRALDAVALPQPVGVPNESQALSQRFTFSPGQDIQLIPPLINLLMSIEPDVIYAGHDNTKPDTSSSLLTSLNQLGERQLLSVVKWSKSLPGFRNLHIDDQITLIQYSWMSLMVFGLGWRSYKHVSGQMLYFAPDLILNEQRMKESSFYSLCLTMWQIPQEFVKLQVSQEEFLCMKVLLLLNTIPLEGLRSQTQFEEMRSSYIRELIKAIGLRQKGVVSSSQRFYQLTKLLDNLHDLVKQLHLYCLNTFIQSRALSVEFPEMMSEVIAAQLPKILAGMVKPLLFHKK

Assay [13] in a line: qHTS assay to identify small molecule antagonists of the progesterone receptor (PR) signaling pathway - cell viability counter screen (AID 1346798; active means well fitted curve in the direction sought with a large enough effect in the repeat runs; an effect the other way counts as inactive or inconclusive; further: series mostly up to about 92 µM; nearly all actives have a fitted effect of over 50% in size). In outline:
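ATP content as viability readout: CellTiter-Glo luminescence, 30 min room temperature, in PR-UAS-bla HEK293T cells after 16 hr compound/R5020 treatment at 37C and 5% CO2.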

Assay [14] can be described thus: qHTS assay to identify small molecule agonists of the progesterone receptor (PR) signaling pathway - cell viability counter screen (AID 1346799). Further: nearly all actives have a fitted effect of over 45% in size. In outline: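 Cytotoxicity in PR-bla HEK293T cells: 16 h compound, 37C; CellTiter-Glo added post-FRET read; luminescence after 30 min RT.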
Assay [15] can be described thus: qHTS assay to identify small molecule antagonists of the TGF-beta/Smad signaling pathway - cell viability counter screen (AID 1346824; active means well fitted curve in the direction sought with a large enough effect in the repeat runs; an effect the other way counts as inactive or inconclusive; further: nearly all actives have a fitted effect of over 50% in size). In outline: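 Cytotoxicity counter-screen run in the same wells as the beta-lactamase Smad reporter read: CellTiter-Glo luminescence after 30 min at room temperature. HEK 293T SBE-bla cells had 5 hr compound exposure at 37 C with TGF-beta1 (0.25 ng/mL stock).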

The nature of assay [16]: qHTS assay to identify small molecule agonists of the TGF-beta/Smad signaling pathway - cell viability counter screen (AID 1346829; active means well fitted curve in the direction sought with a large enough effect in the repeat runs; an effect the other way counts as inactive or inconclusive; further: top concentration of the series differs between compounds; nearly all actives have a fitted effect of over 45% in size). In outline:
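Tox21 qHTS format: SBE-bla HEK 293T cells treated with DMSO-dissolved compounds for 5 hr; CellTiter-Glo luminescence after 30 min at room temperature.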

A short description of assay [17]: qHTS assay to identify small molecule agonists of the TGF-beta/Smad signaling pathway (AID 1346859; active means well fitted activation curve with a large enough effect in the signal ratio in the repeat runs, not every such curve was filed as active; the % refers to the signal ratio; further: series mostly up to about 77 µM). In short, it runs like this: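 Stable Smad binding element-beta-lactamase HEK 293T cells; 5 hr compound exposure at 37 C under 5% CO2; 2 hr room-temperature substrate step; fluorescence excited at 405 nm, collected at 460 nm and 530 nm.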
In assay [18] the target is Progesterone receptor (Homo sapiens) (UniProt P06401). Nature of the assay: qHTS assay to identify small molecule agonists of the progesterone receptor (PR) signaling pathway (AID 1346784). Further: nearly all actives have a fitted effect of over 30% in size. In short, it runs like this: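 Using charcoal-stripped serum (2%) to limit endogenous steroids, PR-UAS-bla HEK 293T cells received compounds for 16 hr at 37C after 6 hr plating; beta-lactamase FRET fluorescence was recorded following 2 hr substrate loading at room temperature.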

In assay [19] the target is Thyrotropin-releasing hormone receptor (Homo sapiens) (UniProt P34981). Nature of the assay: qHTS assay to identify small molecule antagonists of the thyrotropin-releasing hormone receptor (TRHR) signaling pathway (AID 1346877; active means well fitted inhibition curve with a large enough effect in the repeat runs, not every such curve was filed as active; further: series mostly up to about 51 µM). In short, it runs like this: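 TRHR-expressing HEK293 cells were seeded, cultured 18 h at 37 °C, then loaded with calcium dye for 2 h. Compounds were pre-incubated 5 min at room temperature before 1 nM TRH (final) was added, and kinetic fluorescence was recorded for 3 min.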
Chain of Thyrotropin-releasing hormone receptor (Homo sapiens) (P34981 whole entry, looked up): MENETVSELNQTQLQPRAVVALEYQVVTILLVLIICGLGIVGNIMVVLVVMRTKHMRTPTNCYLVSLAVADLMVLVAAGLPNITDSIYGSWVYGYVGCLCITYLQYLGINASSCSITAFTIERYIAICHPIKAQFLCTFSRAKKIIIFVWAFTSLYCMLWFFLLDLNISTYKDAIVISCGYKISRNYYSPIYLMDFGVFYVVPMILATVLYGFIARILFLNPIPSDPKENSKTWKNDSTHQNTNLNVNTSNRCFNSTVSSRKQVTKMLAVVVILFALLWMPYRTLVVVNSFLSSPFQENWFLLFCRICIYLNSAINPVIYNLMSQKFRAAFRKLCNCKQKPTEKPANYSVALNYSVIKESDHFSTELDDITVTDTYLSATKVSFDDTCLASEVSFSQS

For assay [20] the target is unchanged. Nature of the assay: qHTS assay to identify small molecule agonists of the thyrotropin-releasing hormone receptor (TRHR) signaling pathway (AID 1346891). Further: series mostly up to about 58 µM. In outline: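 In 1536-format, 1500 TRHR-Hek293 cells per well grew 18 h, took up calcium dye for 2 h at 37 °C, received compound, and were read kinetically; 15-point titrations, triplicates.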

Values without a mark were called inactive. Results filed as inconclusive are left out. Activity calls are given as the source filed them. Unless noted, the call rests on the fitted dose curve.

Chain of Estrogen receptor beta (Homo sapiens) (Q92731 whole entry, looked up): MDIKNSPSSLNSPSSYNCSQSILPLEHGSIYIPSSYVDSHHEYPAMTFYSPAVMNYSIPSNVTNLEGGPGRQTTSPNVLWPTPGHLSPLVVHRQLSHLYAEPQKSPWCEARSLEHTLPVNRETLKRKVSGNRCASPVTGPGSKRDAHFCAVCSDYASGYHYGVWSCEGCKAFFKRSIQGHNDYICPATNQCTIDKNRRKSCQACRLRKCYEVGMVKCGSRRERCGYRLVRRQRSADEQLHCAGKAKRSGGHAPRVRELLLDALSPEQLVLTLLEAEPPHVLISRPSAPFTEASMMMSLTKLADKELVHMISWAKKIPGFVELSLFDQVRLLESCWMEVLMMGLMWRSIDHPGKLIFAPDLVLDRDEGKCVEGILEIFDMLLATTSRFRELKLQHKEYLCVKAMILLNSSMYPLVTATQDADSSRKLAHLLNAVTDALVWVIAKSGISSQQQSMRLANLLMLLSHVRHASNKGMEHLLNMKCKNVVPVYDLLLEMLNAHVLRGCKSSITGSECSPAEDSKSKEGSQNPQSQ
Chain of Androgen receptor (Homo sapiens) (P10275 whole entry, looked up): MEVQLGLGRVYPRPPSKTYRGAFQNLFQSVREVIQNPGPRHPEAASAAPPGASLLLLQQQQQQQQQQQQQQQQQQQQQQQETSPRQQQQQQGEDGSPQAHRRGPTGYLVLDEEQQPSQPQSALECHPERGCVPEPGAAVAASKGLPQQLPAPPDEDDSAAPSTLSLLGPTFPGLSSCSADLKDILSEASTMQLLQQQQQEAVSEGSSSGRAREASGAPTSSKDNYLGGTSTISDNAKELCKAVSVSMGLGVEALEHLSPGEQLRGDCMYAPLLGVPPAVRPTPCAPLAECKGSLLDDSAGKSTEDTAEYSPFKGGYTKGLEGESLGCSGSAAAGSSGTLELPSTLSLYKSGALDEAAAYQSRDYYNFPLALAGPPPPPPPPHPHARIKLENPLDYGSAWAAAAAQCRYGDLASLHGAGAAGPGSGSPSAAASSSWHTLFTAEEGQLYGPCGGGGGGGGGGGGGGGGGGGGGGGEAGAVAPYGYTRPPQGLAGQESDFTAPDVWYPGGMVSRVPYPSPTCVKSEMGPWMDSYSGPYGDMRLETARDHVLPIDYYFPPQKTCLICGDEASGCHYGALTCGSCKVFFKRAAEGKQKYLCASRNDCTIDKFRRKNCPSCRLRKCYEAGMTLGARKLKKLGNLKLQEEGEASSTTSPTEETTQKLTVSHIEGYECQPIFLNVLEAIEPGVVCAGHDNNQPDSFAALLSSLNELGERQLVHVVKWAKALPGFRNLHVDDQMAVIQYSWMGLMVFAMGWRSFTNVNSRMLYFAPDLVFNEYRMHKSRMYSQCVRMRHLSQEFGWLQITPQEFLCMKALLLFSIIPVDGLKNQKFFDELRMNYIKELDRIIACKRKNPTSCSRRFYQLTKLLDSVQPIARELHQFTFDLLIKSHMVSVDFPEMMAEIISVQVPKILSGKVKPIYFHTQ

As to `O=C(O)CCSCCC(=O)O`, the Potency result in assay [1], in assay [2], in [3], in assay [4], in assay [5] and in assay [6] was “inactive” in each case. In addition, the Potency result in assay [11], in [12], in [13] and in assay [14] was “inactive” in each case. In addition, the result in assay [7], in [8], in assay [9], in assay [10], in assay [15] and in [16] was inactive. Besides, the compound was classed as inactive in [17].

As to `CC(N)C12CC3CC(CC(C3)C1)C2` (stereo not given), the Potency entry in assay [1], in assay [2], in assay [3], in [4], in assay [5] and in assay [11] was “inactive” each time. The Potency result in [18], in assay [12], in assay [13], in [14] and in assay [20] was “inactive” in each case. Besides, the result in [7], in assay [8], in assay [9], in assay [10], in assay [15] and in [16] was inactive. Also, the call in assay [17] and in [19] was inactive.

As to `C=CCOCC(O)CO` (stereo not given), the Potency result in assay [1], in assay [2], in assay [3], in assay [4], in [5] and in [11] was “inactive” in each case. Moreover, the Potency result in [18], in [12], in [13], in [14] and in assay [20] was “inactive” throughout. For the same compound, the result in assay [7], in assay [8], in assay [9], in assay [10], in assay [15] and in assay [17] was inactive. Besides, in [19], the outcome was inactive.

As for `CCCCCC(=O)OCCc1ccccc1`, the Potency entry in assay [1], in assay [2], in assay [3], in [4], in [5] and in assay [11] was “inactive” each time. Besides, the Potency result in assay [18], in [12], in [13], in assay [14] and in assay [20] was “inactive” throughout. The outcome in assay [7], in assay [8], in assay [9], in [15] and in assay [17] was inactive.

Take `Cc1nc(C2CCCCC2)c(-c2ccc(S(N)(=O)=O)c(F)c2)o1`: the Potency result in [1], in assay [2], in assay [3], in assay [4], in assay [5] and in assay [11] was “inactive” in each case. In addition, the Potency result in assay [18] and in assay [20] was “inactive” throughout. Moreover, the compound was classed as inactive in assay [7], in [8], in assay [9], in assay [10], in [15] and in assay [16]. In addition, the compound was classed as inactive in assay [17] and in [19]. Further, the Potency in assay [12] was 26.6 µM (active).

Consider `Clc1cc(Cl)cc(Cl)c1`, for which the Potency entry in assay [1], in [2], in assay [3], in assay [4], in assay [5] and in assay [11] was “inactive” throughout. The Potency result in assay [18], in assay [12], in [13], in [14] and in [20] was “inactive” throughout. Further, the compound was classed as inactive in assay [7], in assay [8], in [9], in [10], in [15] and in assay [16]. The compound was called inactive in assay [17] and in assay [19].

As for `CCCCCCC1CCC(=O)O1` (stereo not given), the Potency entry in [1], in assay [2], in assay [3], in assay [4], in [5] and in [11] was “inactive” in each case. The Potency entry in assay [18], in assay [12], in assay [13], in assay [14] and in assay [20] was “inactive” each time. Also, the compound was classed as inactive in assay [7], in assay [8], in [9], in [10], in assay [15] and in assay [16]. In addition, the compound was classed as inactive in [17] and in [19].
